In the supplement of paper PMC13094657:
± gives the standard deviation of the averaged measurements.

System: MDA-MB-231
Test: cell viability relative to vehicle unstimulated control (fraction); higher = more viable cells
Conditions: pre-treatment time: 18 h then 24 h IFNg/TNF
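Also: viability of the cells left after supernatant collection, read with Deep Blue dye added for 4 h, as absorbance at 570 nm minus 600 nm.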

Row | SMILES | cell viability
1 | C/C=C1\C(=O)C[C@H]2[C@@H]3CCC4=CC(=O)CC[C@]4(C)[C@H]3CC[C@]12C [Guggulsterone] (compound dose: 10 uM) | 0.9378 ± 0.0046
2 | CC(CC(=O)C[C@@H](C)[C@H]1CC(=O)[C@@]2(C)C3=C(C(=O)C[C@]12C)[C@@]1(C)CCC(=O)C(C)(C)[C@@H]1C[C@@H]3O)C(=O)O (some centres not stated) [Ganoderic acid D] (compound dose: 10 uM) | 0.916 ± 0.036
3 | CSC(=O)OCC1=C[C@H](O)[C@H]2C(C(=O)O)=CO[C@@H](O[C@@H]3O[C@@H](CO)[C@@H](O)[C@@H](O)[C@H]3O)[C@H]12 [Paederosidic acid] (compound dose: 10 uM) | 1.14 ± 0.012
4 | CCCCCCCCCCCCCC(=O)O[C@@]12[C@H](O)[C@@H](C)[C@@]3(O)[C@@H](C=C(CO)C[C@]4(O)C(=O)C(C)=C[C@@H]34)[C@H]1C2(C)C [Phorbol 13-myristate] (compound dose: 10 uM) | 1.03 ± 0.065
5 | CCCCCC(=O)O[C@@H]1[C@@H](C)[C@@]2(O)[C@@H](C=C(CO)C[C@]3(O)C(=O)C(C)=C[C@@H]23)[C@@H]2C(C)(C)[C@]12OC(=O)CCCCC [Phorbol 12, 13-Dihexanoate] (compound dose: 10 uM) | 1.05 ± 0.076
6 | C=C1CCC[C@]2(C)C=C3OC(=O)C(C)=C3C[C@@H]12 [Atractylenolide I] (compound dose: 10 uM) | 0.983 ± 0.028
7 | CC(C)(O[C@@H]1O[C@H](CO)[C@@H](O)[C@H](O)[C@H]1O)[C@@H]1CC[C@](O)(CO)[C@H]2CC(=O)[C@@](C)(O)[C@@H]2C1 [Atractyloside A] (compound dose: 10 uM) | 0.986 ± 0.03
